Rows were chosen to be rich in hits. Some 2.4% of all compounds tested hit in one or more screens of this group.
15-hLO inh – inhibitors of human 15-lipoxygenase (ALOX15) | P16050 | purified 15hLO-1, xylenol orange hydroperoxide absorbance | Potency, µM (series often up to 57.1 µM), usual class: inhibitors | hit rate 1.4% among 74,000; further: nearly all actives have a fitted effect of over 55% in size
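40 nM 15hLO-1 + cpd, 15 min RT; start w/ 50 uM AA (final), 6 min RT; stop/detect w/ 200 uM XO + 300 uM Fe(II) in 50 mM H2SO4, 30 min; A573/A405. Buffer 25 mM Hepes pH 7.5, 0.01% Triton X-100. No-enzyme wells as negative control.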
Tau fil binding – tau filament binding | Potency, µM (top dose mostly 57.1 µM) | hit rate 2% among 71,000 | recombinant tau filaments, thioflavin S fluorescence, 15 h; filaments grown with octadecylsulfate alongside compound | AID 596;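 further: actives lower thioflavin S fluorescence by blocking filaments or displacing dye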
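Recombinant tau protein (human, 1 uM final) plus 30 uM ODS in HEPES pH 7.4 with NaCl, DTT and thioflavine S. Compound present from the start; fluorescence at 510 nm after 15 h, 37 C.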
Casp1 inh – blocks human caspase-1 allosterically or competitively. P29466. Caspase-1 enzyme, Ac-WEHD-AFC fluorogenic rate. Potency, µM (doses to about 57.5 µM), hits mostly inhibitors. hit rate 0.03% among 75,000
ALOX15B inhib – blocks human 15-lipoxygenase 2 activity | hit rate 0.56% among 110,000 | purified 15hLO-2, xylenol orange hydroperoxide absorbance | AID 881 | O15296 | Potency, µM (top dose mostly 57.1 µM), actives largely listed as inhibitors; further: nearly all actives have a fitted effect of over 60% in size
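Screening format was qHTS against 50 nM purified 15hLO-2 in Hepes pH 7.5 with detergent. Activity follows hydroperoxide formation from 45 uM arachidonic acid, measured as 573:405 nm absorbance ratio of the ferric-xylenol orange complex.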
Casp7 inh – caspase-7 (human) inhibition, allosteric or competitive. Potency, µM (highest dose often 57.5 µM), usual class: inhibitors. hit rate 0.02% among 75,000. recombinant caspase-7, Ac-DEVD-AFC fluorescence rate. P55210; active means well fitted inhibition curve with a large enough effect in the main read-out, with a control signal flat, not every such curve was filed as active; inconclusive means small, poorly fitted or top-dose-only effect, or a change in a side signal
Hsp90 Hop PPI – changes Hsp90-Hop TPR2A binding signal, up or down; AlphaScreen TPR2A-His6 binding biotin-Hsp90 C-terminal peptide; Potency, µM (top dose mostly 57 µM); hit rate 0.44% among 71,000; active means well fitted curve in either direction with a large enough effect; inconclusive means small, poorly fitted or top-dose-only effect, or another doubt
Numbers stand for hits; ! = a repeat was not active; [ ] = another dose, or the depositor's remark. Unless noted, the call rests on the fitted dose curve; in most records, active means well fitted curve in the direction sought with a large enough effect; inconclusive means small, poorly fitted or top-dose-only effect, or another doubt; inactive means no such curve, though single readings can be large; an effect the other way counts as inactive or inconclusive.

How did O=c1c2c3nc4ccccc4nc3n(Cc3ccccc3)c2ncn1Cc1ccco1 do in these assays?
15-hLO inh: inconclusive; Tau fil binding: 10µM; ALOX15B inhib: inconclusive; Casp7 inh: inconclusive; Hsp90 Hop PPI: inactive

What do the screens show for `COc1ccc(-c2nnc3ccc(SCC(=O)N4CCN(c5ccccc5)CC4)nn23)cc1`?
15-hLO inh: inconclusive; Tau fil binding: inactive; Casp1 inh: inactive; Casp7 inh: inactive; Hsp90 Hop PPI: inactive

What do the screens show for `CC(NC(=O)c1ccccc1)(C(=O)O)C(=O)O`?
15-hLO inh: inactive[11.4 µM]; Tau fil binding: inactive[11.4 µM]; Casp1 inh: inactive[11.5 µM]; ALOX15B inhib: inactive[11.4 µM]; Casp7 inh: inactive[11.5 µM]; Hsp90 Hop PPI: inactive[11 µM]

What do the screens show for `CCCCSc1nnc(-c2cc(Br)ccc2N)c(=O)[nH]1`?
15-hLO inh: inactive; Tau fil binding: 20µM; Casp1 inh: inactive; ALOX15B inhib: inactive; Casp7 inh: inactive; Hsp90 Hop PPI: inactive

What do the screens show for `CN1CCN(C(=O)c2cc3nc(-c4ccc(Cl)cc4)cc(C(F)(F)F)n3n2)CC1`?
15-hLO inh: inactive[11.4 µM]; Tau fil binding: 2.51µM; Casp1 inh: inactive; ALOX15B inhib: inactive; Casp7 inh: inactive; Hsp90 Hop PPI: inactive[11 µM]

How did O=[N+]([O-])c1cc(C(F)(F)F)ccc1NCCNC(=S)Nc1ccc(Cl)cc1 do in these assays?
ALOX15B inhib: 32µM

How did c1ccc(CNCCN2CCNCC2)nc1 do in these assays?
15-hLO inh: inactive; Tau fil binding: inactive; Casp1 inh: inactive; ALOX15B inhib: inactive; Casp7 inh: inactive; Hsp90 Hop PPI: 3.98µM

Results for COc1ccccc1N1C(=O)CC(Nc2ccc(N3CCOCC3)cc2)C1=O (stereo not drawn) ?
15-hLO inh: 12.6µM; Tau fil binding: inactive; Casp1 inh: inactive; ALOX15B inhib: inactive; Casp7 inh: inactive; Hsp90 Hop PPI: inactive

Results for Cc1nn(-c2ccccc2)c2nc(-c3ccncc3)cc(C(=O)NCc3ccco3)c12 ?
15-hLO inh: 25.1µM; Tau fil binding: 31.6µM; Casp1 inh: inactive; ALOX15B inhib: inactive; Casp7 inh: inactive; Hsp90 Hop PPI: inactive

What do the screens show for `CCOC(=O)c1cc(-c2ccco2)nc2c1c(C)nn2-c1ccccc1`?
15-hLO inh: inactive; Tau fil binding: 10µM; Casp1 inh: inactive; ALOX15B inhib: inactive; Casp7 inh: inactive; Hsp90 Hop PPI: inactive

What do the screens show for `CC[C@H](NC(C)C)[C@H](O)c1ccc(O)c2[nH]c(=O)ccc12`?
15-hLO inh: inactive; Tau fil binding: 32µM; Casp1 inh: inactive; ALOX15B inhib: inactive; Casp7 inh: inactive; Hsp90 Hop PPI: inactive

What do the screens show for `O=[N+]([O-])c1ccc(Oc2cccc(Br)c2)c2ccncc12`?
ALOX15B inhib: inactive

Results for Cc1ccc(CNC2=NCCCCC2)n1C ?
15-hLO inh: 20µM; Tau fil binding: inactive; Casp1 inh: inactive; ALOX15B inhib: inactive; Casp7 inh: inactive; Hsp90 Hop PPI: inactive

How did CCOC(=O)c1nnc2cc(-c3ccc(Br)cc3)nn2c1C do in these assays?
15-hLO inh: inactive; Tau fil binding: 10µM; Casp1 inh: inactive; ALOX15B inhib: inactive; Casp7 inh: inactive; Hsp90 Hop PPI: inactive

Results for O=c1cc(-c2cccc(O)c2O)oc2ccccc12 ?
15-hLO inh: inconclusive; Tau fil binding: inactive; Casp1 inh: inactive; ALOX15B inhib: 16µM; Casp7 inh: inactive; Hsp90 Hop PPI: inconclusive

How did Cc1ccsc1C=Nc1ccc(O)cc1 do in these assays?
15-hLO inh: inconclusive; Tau fil binding: 20µM; Casp1 inh: inconclusive; ALOX15B inhib: inactive; Casp7 inh: inactive; Hsp90 Hop PPI: inactive

What do the screens show for `O=C(NC1CCCc2ccccc21)C1CCC(CNc2c(N3CCOCC3)c(=O)c2=O)CC1` (stereo not drawn)?
15-hLO inh: inactive; Tau fil binding: inactive; Casp1 inh: inactive; Casp7 inh: inactive; Hsp90 Hop PPI: inactive[2.3 µM]

How did COc1ccc(C(=O)[C@H]2[C@H]3[C@@H](C(=O)[C@@H]4OC[C@H]3O4)[C@H]3C=Cc4ccccc4N32)c(OC)c1 do in these assays?
Tau fil binding: inactive; Hsp90 Hop PPI: inconclusive

Results for CCc1ccc2[nH]c(=O)c(CN(CCCN3CCOCC3)C(=O)Nc3ccc(F)cc3)cc2c1 ?
15-hLO inh: 16µM; Tau fil binding: inactive; Casp1 inh: inactive; ALOX15B inhib: inactive; Casp7 inh: inactive; Hsp90 Hop PPI: inconclusive

How did CN(C)/C=C1\C(=O)c2ccc(N(C)C)nc2CC1c1ccccc1 (stereo not drawn) do in these assays?
15-hLO inh: 5µM; Tau fil binding: inactive; Casp7 inh: inconclusive; Hsp90 Hop PPI: inactive

How did CCc1nnc2n1N=C(c1ccc(-c3cc(Cl)ccc3Cl)o1)CS2 do in these assays?
15-hLO inh: inactive; Tau fil binding: 15.8µM; Casp1 inh: inactive; ALOX15B inhib: inactive; Casp7 inh: inactive; Hsp90 Hop PPI: inactive

What do the screens show for `CCOC(=O)c1cc(-c2ccc(/C=C3/C(=O)NC(=O)C(C#N)=C3C)o2)ccc1Cl`?
ALOX15B inhib: 25µM

Results for C/C(=C\C(=O)c1ccc(F)cc1)Nc1ccc(N2CCOCC2)cc1 ?
15-hLO inh: inconclusive; Tau fil binding: 6.3µM; Casp1 inh: inactive; ALOX15B inhib: inconclusive; Casp7 inh: inactive; Hsp90 Hop PPI: inactive

How did CCCNS(=O)(=O)c1ccc(OCC(=O)NCCC2=CCCCC2)cc1 do in these assays?
ALOX15B inhib: inactive

What do the screens show for `c1ccc(CCn2nnnc2C(c2cccnc2)N2CCN(c3ccccc3)CC2)cc1` (stereo not drawn)?
15-hLO inh: inactive; Tau fil binding: inactive; Casp1 inh: inactive; ALOX15B inhib: inactive; Casp7 inh: inconclusive; Hsp90 Hop PPI: inactive

How did CCOC(=O)c1nnc2cc(-c3ccccc3)nn2c1C do in these assays?
15-hLO inh: inactive; Tau fil binding: 15.8µM; Casp1 inh: inactive; ALOX15B inhib: inactive; Casp7 inh: inactive; Hsp90 Hop PPI: inactive

What do the screens show for `CSCSC1=C(C#N)C(c2ccccc2Cl)C(C(C)=O)=C(C)N1` (stereo not drawn)?
15-hLO inh: 25µM; Tau fil binding: inactive; ALOX15B inhib: inactive; Casp7 inh: inconclusive; Hsp90 Hop PPI: inactive

Results for CC(C)(C)CC(C)(C)NC1=CC(=O)OC12CCCCC2 ?
ALOX15B inhib: inactive

How did Clc1ccccc1CSc1nnc(/C=C/c2ccccc2)o1 do in these assays?
ALOX15B inhib: inactive

What do the screens show for `CN1CCN(c2ncc3nc(-c4cccc(C#N)c4)c(=O)n(Cc4ccc(F)cc4)c3n2)CC1`?
15-hLO inh: inactive; Tau fil binding: inconclusive; ALOX15B inhib: inactive; Casp7 inh: inconclusive; Hsp90 Hop PPI: inactive

How did CCOc1ccc(C2c3c(oc4ccccc4c3=O)C(=O)N2CCCN2CCOCC2)cc1 (stereo not drawn) do in these assays?
15-hLO inh: inactive; Tau fil binding: inactive; Casp1 inh: inactive; ALOX15B inhib: inactive; Casp7 inh: inactive; Hsp90 Hop PPI: inactive

Results for COc1cccc(-c2cncnc2NCCc2c[nH]c3ccc(OC)cc23)c1 ?
15-hLO inh: inconclusive; Tau fil binding: inactive; Casp1 inh: inactive; ALOX15B inhib: inactive; Casp7 inh: inactive; Hsp90 Hop PPI: inactive

How did CN(C)c1ncc2nc(-c3ccccc3)c(=O)n(C3CC3)c2n1 do in these assays?
15-hLO inh: inconclusive; Tau fil binding: inactive; ALOX15B inhib: inactive; Casp7 inh: inconclusive; Hsp90 Hop PPI: 20µM

High-throughput results: PubChem BioAssay, National Center for Advancing Translational Sciences (NCATS)
